# KCNQ2 inh: blocks the rat KCNQ2 potassium channel. CHO-K1 KCNQ2, FluxOR thallium flux, 20 min; stronger effect = lower value. B-score at 10 µM. actives 1.1% (n = 310,000). AID 2156;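 active = fluorescence ratio B-score at most minus 3 library SDs, with starting brightness B-score within 2 library SDs, cut at about -5.5 in these data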
# Target sequence (O88943 whole entry, looked up): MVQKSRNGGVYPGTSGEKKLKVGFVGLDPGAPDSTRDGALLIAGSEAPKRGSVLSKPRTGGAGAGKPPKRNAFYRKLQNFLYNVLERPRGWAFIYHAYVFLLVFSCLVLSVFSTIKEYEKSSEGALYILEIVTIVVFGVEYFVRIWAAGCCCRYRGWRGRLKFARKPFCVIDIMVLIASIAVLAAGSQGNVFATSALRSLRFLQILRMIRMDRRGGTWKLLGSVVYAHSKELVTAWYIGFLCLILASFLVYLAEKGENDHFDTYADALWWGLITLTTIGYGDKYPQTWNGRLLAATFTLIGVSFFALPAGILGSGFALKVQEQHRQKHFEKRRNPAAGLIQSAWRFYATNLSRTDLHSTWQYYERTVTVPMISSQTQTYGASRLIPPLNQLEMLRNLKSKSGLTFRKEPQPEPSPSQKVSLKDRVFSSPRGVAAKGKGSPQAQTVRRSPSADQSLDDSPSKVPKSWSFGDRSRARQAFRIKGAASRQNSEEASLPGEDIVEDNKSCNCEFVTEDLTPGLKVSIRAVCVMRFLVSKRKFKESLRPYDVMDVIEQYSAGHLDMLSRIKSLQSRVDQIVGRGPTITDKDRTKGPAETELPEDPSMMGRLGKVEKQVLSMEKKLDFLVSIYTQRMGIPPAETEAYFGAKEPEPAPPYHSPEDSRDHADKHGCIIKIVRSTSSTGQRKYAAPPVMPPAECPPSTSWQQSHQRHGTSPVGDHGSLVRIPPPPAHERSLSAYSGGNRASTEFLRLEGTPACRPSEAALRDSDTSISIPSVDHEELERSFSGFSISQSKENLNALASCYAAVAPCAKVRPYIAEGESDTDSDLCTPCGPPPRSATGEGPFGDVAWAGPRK
# KCNQ2 enhance: enhances the rat KCNQ2 potassium channel | CHO-K1 KCNQ2, FluxOR thallium flux fluorescence; stronger effect = higher value | O88943 | AID 2239 | B-score at 10 µM | actives 0.54% (n = 310,000);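 active = fluorescence ratio B-score at least 3 SD of library B-scores, with initial fluorescence B-score within 3 of them, cut at about 5.3 in these data; same plate scores as AID 2156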;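 note: B-score of peak minus minimum over baseline fluorescence ratio after K+ and Tl+ stimulus; positive B-score means potentiation of KCNQ2 with more thallium influx and brighter signal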
# Numbers without * were called inactive; i = inactive; . = not tested or not shown. In the library only some 1.6% were active in any assay of this set; here they are far more common.
SMILES,KCNQ2 inh,KCNQ2 enhance
COc1ccc(/C=N/Nc2cc(C)nc3c(C)cccc23)cc1,i,.
COc1cc(OC)cc(C(=O)NCCCCc2ccccc2)c1,-8.2*,-8.2
O=C(COC(=O)c1oc2ccccc2c1CSc1ccc(Cl)cc1)NC1CCCC1,-6.4*,-6.4
COc1ccc(/C=N/NC(=S)SC)cc1OC,i,0.18
O=C1N/C(=N\c2ccccn2)SC1Cc1ccc(Cl)cc1 (stereo not drawn),i,0.05
Cc1ccc(F)cc1NC(=O)CCOc1ccccc1,i,.
COc1ccccc1CNC(=O)CN1C(=O)c2ccc([N+](=O)[O-])cc2C1=O,i,.
CCOc1ccc(S(=O)(=O)N2CCOCC2)cc1NC(=O)CSCc1c(C)noc1C,i,.
O=C(CSc1nc2cc(Cl)ccc2s1)N1CCCc2ccccc21,-5.9*,-5.9
CCNC(=S)NNC(=O)CCc1nc2cc(Cl)ccc2n(Cc2ccccc2)c1=O,i,0.23
O=C(COc1ccc(Cl)cc1)NCCSCc1cccc(Cl)c1,-7.5*,-7.5
O=C(OC1CCCCC1)c1ccc(NC(=O)c2ccco2)cc1,i,2.4
CSc1cccc(N2CC(C(=O)Nc3ccccc3N3CCCC3)CC2=O)c1 (stereo not drawn),i,.
CC1CC(C)CN(c2ccc(C(=O)NCc3ccc4c(c3)OCO4)cc2[N+](=O)[O-])C1 (stereo not drawn),i,8.9*
O=C(CNC(=O)c1ccccc1)NC1(C(=O)NC2CCCCC2)CCCCC1,i,.
CC1(C)CC(c2nc(-c3ccc(Br)cc3)cs2)CCS1 (stereo not drawn),i,.
O=C(NCC1CCCO1)c1cccc2ccccc12 (stereo not drawn),i,0.01
O=C(Nc1ccccc1)c1c2c(nc3ccccc13)CCCC2,-8.2*,-8.2
Cc1ccc(N=Nc2c(N)[nH]n3c(=O)cc(-c4ccccc4)nc23)cc1,i,4.3
Cn1cc(S(=O)(=O)N2CCN(c3cccc(C(F)(F)F)c3)CC2)c(=O)n(C)c1=O,i,.
CCOc1ccc(Cc2c(Cl)nc(SC)nc2N(C)C)cc1,-7.2*,-7.2
Cc1ccc(C(=O)Nc2nc(-c3ccccc3)c(-c3ccccc3)o2)cc1,i,8.4*
Cc1cc(Cl)ccc1C(=O)C1CCCN(C(=O)c2snnc2C)C1 (stereo not drawn),i,0.01
Cc1cccc(NC(=O)CCNC(=O)c2ccco2)c1C,i,.
CCOC(=O)C1=C(C)NC(C)=C(C(=O)OCC)C1c1ccccc1/C=C/C(=O)OC(C)(C)C,-6.7*,-6.7
SMILES,KCNQ2 inh,KCNQ2 enhance
Cc1ccc(N2CCN(S(=O)(=O)c3ccc4c(c3)oc(=O)n4C)CC2C)cc1 (stereo not drawn),i,2.1
O=[N+]([O-])c1ccc(Cl)c(/C=N/N2CCN(Cc3ccccc3)CC2)c1,i,.
Cc1cc(C(C)(C)C)ccc1OCCN(C)C,i,.
Cc1cc(=O)[nH]c(SCC(=O)N2CCCc3ccccc32)n1,-6.2*,-6.2
COc1ccccc1/C=C/C(=O)OCC(=O)Nc1cc(C(F)(F)F)ccc1N1CCOCC1,i,.
O=C(c1ccco1)N1CCN(c2ncnc3c2cnn3-c2ccccc2)CC1,i,0.79
C/C(=N\Nc1nc2ccccc2[nH]1)c1ccc(Cl)s1,i,13*
CC(=O)N(Cc1ccc(Br)cc1)c1cccc(C)c1C,-6.5*,-6.5
COC(=O)CSc1nc2[nH]ncc2c(=O)[nH]1,i,0.99
COc1ccc(-c2ncnc(C(F)(F)F)c2-c2csc(C)n2)c(O)c1,i,1.1
CCOc1cc(N2CCOCC2)c(OCC)cc1NC(=O)CN1CCCC1,i,0.49
O=[N+]([O-])c1ccc2nc(SCc3ccccc3Cl)sc2c1,-9.9*,-9.9
Oc1ccccc1-c1nc(NCCN2CCOCC2)c2ccccc2n1,-8.2*,-8.2
CC1CCCN(C(C(=O)Nc2ccc3c(c2)OCO3)c2ccccc2)C1 (stereo not drawn),-5.7*,-5.7
CCn1c(CC(=O)Nc2cccc(Cl)c2Cl)nnc1SCCOc1ccc(OC)cc1,-6.1*,-6.1
COc1cccc(-c2cc(C(F)(F)F)n3ncc(C(=O)N4CCc5ccccc5C4)c3n2)c1,i,.
NS(=O)(=O)c1ccc(CCNCc2cc(Cl)ccc2OCc2ccccc2)cc1,i,1.7
Cc1cccc(-n2cc(-c3ccccc3)c3c(N4CCOCC4)ncnc32)c1,-6.7*,-6.7
Oc1ccc(/C=N/n2c(C3CCCCC3)n[nH]c2=S)c(O)c1,i,.
O=C(CSc1ncnc2sc(-c3ccccc3)cc12)NC1CCS(=O)(=O)C1 (stereo not drawn),i,0.21
COc1ccccc1C(=O)NNC(=O)C(=O)NC(C)(C)C,i,3.8
Cc1cc(S(=O)(=O)N2CCCCC2)ccc1OCC(=O)N1CCOCC1,i,.
CCOc1cc(N2CCOCC2)c(OCC)cc1NC(=O)CN1C(=O)NC(Cc2ccccc2)C1=O (stereo not drawn),i,.
COc1cccc(-c2nc(CS(=O)(=O)CC(=O)NC3CCCC3)c(C)o2)c1,i,.
O=C(NCc1n[nH]c(=S)n1-c1ccc(Cl)c(Cl)c1)c1ccc(S(=O)(=O)N2CCOCC2)cc1,i,0.97
SMILES,KCNQ2 inh,KCNQ2 enhance
COc1ccccc1N=Nc1nc(-c2ccccc2)c(-c2ccccc2)[nH]1,i,.
Clc1ccc(OCCSc2ncccn2)c2ccccc12,-5.7*,-5.7
CCOC(=O)c1cc(-c2ccco2)nc2c1c(C)nn2-c1ccccc1,-6*,-6
C[C@@H](CN1C2=NC[C@H](Cc3ccccc3)N2C[C@H]1Cc1ccc(O)cc1)NC(=O)CCC1CCCCC1,i,.
Cc1cc(C)n(-c2nc3sc4c(c3c(=O)[nH]2)CCCC4)n1,i,18*
CNC(=O)/C(C#N)=C/c1cccc(Oc2ccccc2)c1,-5.9*,-5.9
Cc1cccc(C(=O)N2CCNC(=O)C2CC(=O)Nc2cccc(Cl)c2)c1 (stereo not drawn),i,0.02
Cn1c(SCC(=O)N2c3ccccc3Sc3ccccc32)nc2ccccc21,i,.
CCCCNC(=S)Nc1ccc([N+](=O)[O-])cc1,i,12*
CCOC(=O)c1cc(CC)sc1NC(=O)Cc1ccccc1,-5.7*,-5.7
Cc1cc(C)n(CC(=O)NC2CCCN(Cc3ccc(Cl)cc3)C2)n1 (stereo not drawn),i,0.48
O=C(CNC(=O)N1CC(=O)Nc2ccccc21)NCCc1cccc(F)c1,i,.
Cc1cc(Cl)c(S(=O)(=O)NC(C(=O)O)C(C)C)cc1OCC(=O)NC1CCCCC1 (stereo not drawn),i,.
C/C(=C/c1ccccc1)C(=O)N1CCN(c2ccccc2F)CC1,i,.
CCC(C)NC(=O)c1ccccc1-c1nc2ccccc2[nH]1 (stereo not drawn),i,.
CC1(c2ccc(OC(F)F)cc2)NC(=O)N(CC(=O)Nc2cccc(F)c2)C1=O (stereo not drawn),i,0.61
CCN1CCN(C(=O)CS(=O)Cc2nc(-c3cccc(C)c3)oc2C)CC1 (stereo not drawn),i,.
CCOc1ccc(NS(=O)(=O)c2cc(C(=O)N(CC)CC(=O)NCc3cccs3)ccc2C)cc1,i,0.49
COc1ccc(O[C@H]2C=C[C@@H](c3ccccc3)O[C@@H]2CO/N=C(\C)CCN2CCc3nc(-c4ccccc4)c(-c4ccccc4)cc3C2)cc1,i,7.5*
O=C(NCc1ccccc1Cl)c1cnccn1,i,1.2

# Bioassay records: PubChem BioAssay, Johns Hopkins Ion Channel Center
